# Experimental data taken from PubChem BioAssay (NCATS).
# Results filed as inconclusive are left out. The source made the active and inactive calls. Unless noted, calls come from the whole dose curve; as a rule, active = well fitted curve in the direction sought with a large enough effect; inconclusive = small, poorly fitted or top-dose-only effect, or another doubt; inactive = no such curve, though single readings can be large; an effect the other way counts as inactive or inconclusive.
# What was measured:
# [1] = biological target: Lysosomal acid glucosylceramidase (Homo sapiens) (UniProt P04062); experiment: Glucocerebrosidase-p2 (AID 348; in the data active = potency below about 10 µM; note: potency is the fitted concentration of half-maximal effect); conditions: purified GBA, blue fluorogenic substrate, 40 min
# Procedure, shortened: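 Compounds titrated from 0.6 nM upwards against 0.2 nM enzyme in pH 5.9 citric acid/KH2PO4, taurocholate, tween-20; blue fluorogenic substrate 80 uM, 40 min room temperature, stopped and read Ex 365/Em 440 for AC50.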
# [2] = AP1 Signaling Pathway (AID 357; active = well fitted curve in either direction with a large enough effect, not every such curve was filed as active; note: % is set by controls: 0 for no effect and ±100 for the full control effect); conditions: ME-180 AP-1-bla reporter, EGF-induced, beta-lactamase ratio, 5 h; at 7.69 µM (top of the series) unless noted
# Procedure, shortened: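 AP-1-bla ME-180 cells with beta-lactamase reporter under AP-1 response element, stimulated with EC50 EGF; compounds titrated, 5 hours at 37 degrees Celsius. CCF4 read at 460/530 nm ratio; positive and negative modulators judged by AC50.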
# [3] = biological target: Cytochrome P450 1A2 (Homo sapiens) (UniProt P05177); experiment: p450-cyp1a2 (AID 410; calls by dose curve; note: potency is the fitted concentration of half-maximal effect)
# Procedure, shortened: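 Inhibition was calculated relative to 57 uM furafylline (full inhibition). The reaction used human CYP1A2 at 20nM with Luciferin-ME at its Km, 100uM, driven by an NADPH-regenerating system for 60 min at room temperature.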
# [4] = NFAT Signaling Pathway (AID 444; active = well fitted curve in either direction with a large enough effect, not every such curve was filed as active;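 note: carbachol stimulus at about its EC50 of 1 µM final; % is set by controls: 0 for no effect and ±100 for the full control effect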); conditions: Jurkat NFAT-bla M1, carbachol, beta-lactamase ratio, 5 h; at 7.69 µM (top of the series) unless noted
# Procedure, shortened: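 Read-out: CCF4 FRET ratio (460 nm/530 nm) after 1 h RT dye loading, used for %activity and AC50 from titration series. Cells: Jurkat NFAT-β-lactamase/M1 line, treated with compound plus 1 uM carbachol for 5 h, 37 °C.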
# [5] = Stat Signaling Pathway (AID 446; active = well fitted curve in either direction with a large enough effect, not every such curve was filed as active;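 note: ME-180 cervical cancer cells given 40 pM IL-6 alongside compound; SIE-controlled beta-lactamase reporter measured as 460/530 nm FRET emission ratio; % is set by controls: 0 for no effect and ±100 for the full control effect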); conditions: ME-180 SIE beta-lactamase reporter, IL-6 stimulated, 5 h; at 7.69 µM (top of the series) unless noted
# Procedure, shortened: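 Reporter line: ME-180 cervical carcinoma, SIE-beta-lactamase. Treatment: compound with 40 pM IL-6, 5 hrs, 37 C, in low-serum OPTI-MEM with 10 mM HEPES pH 7.3. Detection: 460/530 nm fluorescence.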
# [6] = biological target: Glucocorticoid receptor (Homo sapiens) (UniProt P04150); experiment: GR-GFP Redistribution (AID 450;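 active = compounds whose dose series gives a full or clear partial fitted curve of increased nuclear translocation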; note: potency is the fitted concentration of half-maximal effect); conditions: U2OS GR-GFP nuclear translocation, laser cytometry, 2 h
# [7] = biological target: Glucocorticoid receptor (Homo sapiens) (UniProt P04150); experiment: GR-EFC Redistribution (AID 451; calls by dose curve; note: potency is the fitted concentration of half-maximal effect); conditions: CHO-K1 GR-EFC translocation, beta-gal luminescence, 2 h
# Procedure, shortened: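 Translocation of GR-ED fusion to nuclear EA restores b-gal, read by luminescence after 1 h room-temperature detection. Engineered CHO-K1 biosensor cells, 1,000/well, exposed 2 h at 37 C to titrations up to 46 uM final.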
# [8] = biological target: Mitogen-activated protein kinase 10 (Mus musculus) (UniProt Q61831); experiment: JNK3 AlphaScreen Assay (AID 530; active = well fitted curve in either direction with a large enough effect, not every such curve was filed as active;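 note: kinase came from lysate of stimulated human HepG2 cells; signal reports phosphorylation of biotinylated GST-cJun 1-79 at Ser73 with 10 µM ATP; % is set by controls: 0 for no effect and ±100 for the full control effect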)
# Procedure, shortened: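 Room-temperature AlphaScreen kinase assay; pre-activated HepG2 lysate as JNK3 source, biotin-GST-cJun(1-79) substrate, 10 uM ATP, compound 15 min preincubation.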
# [9] = biological target: Cytochrome P450 3A4 (Homo sapiens) (UniProt P08684); experiment: qHTS Assay for Inhibitors and Substrates of Cytochrome P450 3A4 (AID 884); note: potency is the fitted concentration of half-maximal effect; nearly all actives have a fitted effect of over 50% in size
# Procedure, shortened: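 20 nM human CYP3A4 with 25 uM Luciferin-PPXE (at KM) in 200 mM KPO4, preincubated 10 min with compound; NADPH regeneration started a 60 min RT reaction. Luciferin detected by luminescence, normalized to 57 uM ketoconazole as full inhibition.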
# [10] = biological target: Cytochrome P450 3A4 (Homo sapiens) (UniProt P08684); experiment: qHTS Assay for Activators of Cytochrome P450 3A4 (AID 885); note: nearly all actives have a fitted effect of over 65% in size
# Procedure, shortened: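 Signal was normalized against complete inhibition by 57 uM ketoconazole. The reaction used 20nM CYP3A4 with 25uM Luciferin-PPXE, 10-min compound preincubation and a 60-min NADPH-supported step at RT.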
# [11] = qHTS Assay for Lipid Storage Modulators (AID 1519; calls by dose curve); conditions: Drosophila S3 cells, BODIPY lipid droplet/cell ratio, laser cytometry, cells loaded with oleic acid; for activity change, negative = inhibition: at 57.5 µM (top of the series)
# Procedure, shortened: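 Cells seeded at 5,000 per well were treated with compounds over a concentration series and loaded with oleic acid (400 uM, as added). Lipid droplet fluorescence (488 nm excitation, 500-530 nm channel) was read by laser-scanning cytometry and normalized to 20 uM Triacsin C.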
# [12] = biological target: Dual specificity protein kinase CLK4 (Homo sapiens) (UniProt Q9HAZ1); experiment: qHTS Assay for Inhibitors of CDC-like Kinase 4 (ADP-Glo Assay) (AID 1771); note: % is set by controls: 0 for no effect and ±100 for the full control effect; nearly all actives have a fitted effect of over 70% in size
# Procedure, shortened: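 Kinase reaction: Clk4 at 25 nM, RS repeat peptide substrate at 100 uM, ATP at 1 uM, 1 hr, room temperature. Product ADP detected as luciferase signal via ADP-Glo.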
# [13] = biological target: Dual specificity protein kinase CLK4 (Homo sapiens) (UniProt Q9HAZ1); experiment: qHTS Assay for Inhibitors of CDC-like Kinase 4 (ADP-FP Assay) (AID 1795); note: nearly all actives have a fitted effect of over 60% in size; note: potency is the fitted concentration of half-maximal effect
# Procedure, shortened: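 Kinase activity was measured as ADP production using Transcreener orange tracer (4 nM) and ADP antibody (1 ug/mL) fluorescence polarization, with ADP calculated from a calibration curve. The 1 h reaction contained 6.25 nM Clk4, 1 uM ATP and 100 uM RS peptide at pH 7.5 with Mg2+.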
# [14] = biological target: Ubiquitin carboxyl-terminal hydrolase 1 (Homo sapiens) (UniProt O94782); experiment: Inhibitors of USP1/UAF1: Pilot qHTS (AID 504865);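 note: rhodamine fluorescence freed from ubiquitin-rhodamine substrate followed over time; top concentration of the series differs between compounds; % is set by controls: 0 for no effect and ±100 for the full control effect; nearly all actives have a fitted effect of over 35% in size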
# Procedure, shortened: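 Deubiquitinase activity followed as kinetic rhodamine fluorescence release from 150 nM Ub-Rho. 1 nM USP1/UAF1 with compound, after 15 min room-temperature preincubation, in HEPES pH 7.8 buffer containing TCEP, EDTA, BSA and Tween-20.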
# [15] = Primary qHTS for small molecule stabilizers of the endoplasmic reticulum resident proteome: Secreted ER Calcium Modulated Protein (SERCaMP) assay (AID 1508630); note: % is set by controls: 0 for no effect and ±100 for the full control effect
# Procedure, shortened: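 GLuc-SERCaMP-expressing SH-SY5Y cells, pretreated 16 h with compound, are challenged with thapsigargin to empty ER calcium stores; after 4 h, coelenterazine is added directly to the medium and luminescence is imaged.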
# [16] = biological target: 3',5'-cyclic-AMP phosphodiesterase 4B (Homo sapiens) (UniProt Q07343); experiment: qHTS Assay for Inhibitors of PDE-IV (AID 607; active = well fitted activation curve with a large enough effect in the main read-out, with a control signal flat, not every such curve was filed as active; note: % of control where 0% means no effect)
# Procedure, shortened: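 Cell-based read-out of cAMP via a modified cyclic nucleotide-gated channel and membrane potential dye (535/590 nm) in HEK293 cells expressing PDE4 endogenously. Compounds tested up to 22.9 uM final; 100 uM RO 20-1724 reference.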
# [17] = biological target: Cytochrome P450 2C9 (Homo sapiens) (UniProt P11712); experiment: qHTS Assay for Inhibitors and Substrates of Cytochrome P450 2C9 (AID 883); note: % is set by controls: 0 for no effect and ±100 for the full control effect; nearly all actives have a fitted effect of over 60% in size
# Procedure, shortened: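 Luminescent read-out of deoxyluciferin hydroxylation, normalized to 57uM sulphaphenazole (AC100). Reaction: 10nM enzyme, 100uM Luciferin-H (equal to KM), 25mM KPO4, 10 min compound preincubation, then 60 min with NADPH regeneration, both at 37C.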
# [18] = biological target: Dual specificity protein kinase CLK4 (Homo sapiens) (UniProt Q9HAZ1); experiment: qHTS Assay for Inhibitors of CDC-like Kinase 4 (Kinase-Glo Assay) (AID 1770); note: nearly all actives have a fitted effect of over 65% in size; note: potency is the fitted concentration of half-maximal effect
# Procedure, shortened: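 Luminescent ATP-depletion read-out (Kinase-Glo) after 4.5 h room-temperature reaction of Clk4 (25 nM final) with RS peptide (100 uM) and ATP (1 uM), pH 7.5 Tris buffer with MgCl2 and DTT.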
# [19] = qHTS Assay for Identification of Small Molecule Agonists for Hypoxia Response Element Signaling Pathway (AID 914; active = well fitted activation curve with a large enough effect in the signal ratio, with a control signal flat, not every such curve was filed as active; the % refers to the signal ratio; note: potency is the fitted concentration of half-maximal effect; for activation: % of control where 0% means no effect); conditions: ME-180 (cervical carcinoma) HRE-bla reporter, beta-lactamase ratio, CoCl2, 17 h; activation: stronger effect = higher value
# Procedure, shortened: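 qHTS titration; ME-180 HRE-bla cells; EC50 CoCl2 co-treatment, 17 h at 37 degrees Celsius; CCF4 dye, ex 405nm, em 460nm and 530nm; %Activity from ratio; AC50.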
# [20] = measured here: cell count channel max response
# [21] = measured here: lipid channel max response
# Chain of Cytochrome P450 3A4 (Homo sapiens) (P08684 whole entry, looked up): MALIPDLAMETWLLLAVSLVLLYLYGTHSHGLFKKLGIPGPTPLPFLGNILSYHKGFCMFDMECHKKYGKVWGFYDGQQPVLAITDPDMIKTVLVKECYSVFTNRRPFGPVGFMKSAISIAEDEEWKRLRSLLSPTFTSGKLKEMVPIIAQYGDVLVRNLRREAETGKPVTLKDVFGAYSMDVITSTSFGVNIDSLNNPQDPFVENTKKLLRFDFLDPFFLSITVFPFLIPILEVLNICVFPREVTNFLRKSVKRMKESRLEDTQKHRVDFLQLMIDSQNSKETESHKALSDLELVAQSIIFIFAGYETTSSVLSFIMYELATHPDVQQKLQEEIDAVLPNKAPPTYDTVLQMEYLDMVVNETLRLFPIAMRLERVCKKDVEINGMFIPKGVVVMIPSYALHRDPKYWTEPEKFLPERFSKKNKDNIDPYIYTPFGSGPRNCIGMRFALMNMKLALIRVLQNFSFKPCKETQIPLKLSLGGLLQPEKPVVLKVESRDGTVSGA
# Chain of Ubiquitin carboxyl-terminal hydrolase 1 (Homo sapiens) (O94782 whole entry, looked up): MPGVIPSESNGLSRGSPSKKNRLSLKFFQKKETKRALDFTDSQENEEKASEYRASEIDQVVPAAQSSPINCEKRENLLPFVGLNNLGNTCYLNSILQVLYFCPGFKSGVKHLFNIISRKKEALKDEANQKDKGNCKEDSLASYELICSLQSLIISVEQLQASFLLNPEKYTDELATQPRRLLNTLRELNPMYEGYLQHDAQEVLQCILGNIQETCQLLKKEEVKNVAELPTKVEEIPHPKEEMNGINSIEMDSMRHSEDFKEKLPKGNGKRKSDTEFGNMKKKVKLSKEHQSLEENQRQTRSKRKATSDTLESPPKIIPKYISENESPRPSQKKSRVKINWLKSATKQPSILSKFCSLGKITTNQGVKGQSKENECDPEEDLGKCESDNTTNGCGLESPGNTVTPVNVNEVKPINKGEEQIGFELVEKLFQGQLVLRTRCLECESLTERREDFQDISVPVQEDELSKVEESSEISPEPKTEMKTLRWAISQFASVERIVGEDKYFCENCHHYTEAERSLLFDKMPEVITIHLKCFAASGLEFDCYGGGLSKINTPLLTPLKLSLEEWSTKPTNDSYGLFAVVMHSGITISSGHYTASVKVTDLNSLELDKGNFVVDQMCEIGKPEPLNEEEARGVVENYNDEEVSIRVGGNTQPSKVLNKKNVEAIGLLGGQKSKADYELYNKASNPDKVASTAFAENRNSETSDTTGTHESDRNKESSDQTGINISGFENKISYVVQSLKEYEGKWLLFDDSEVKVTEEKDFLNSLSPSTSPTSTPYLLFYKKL
# Chain of Cytochrome P450 1A2 (Homo sapiens) (P05177 whole entry, looked up): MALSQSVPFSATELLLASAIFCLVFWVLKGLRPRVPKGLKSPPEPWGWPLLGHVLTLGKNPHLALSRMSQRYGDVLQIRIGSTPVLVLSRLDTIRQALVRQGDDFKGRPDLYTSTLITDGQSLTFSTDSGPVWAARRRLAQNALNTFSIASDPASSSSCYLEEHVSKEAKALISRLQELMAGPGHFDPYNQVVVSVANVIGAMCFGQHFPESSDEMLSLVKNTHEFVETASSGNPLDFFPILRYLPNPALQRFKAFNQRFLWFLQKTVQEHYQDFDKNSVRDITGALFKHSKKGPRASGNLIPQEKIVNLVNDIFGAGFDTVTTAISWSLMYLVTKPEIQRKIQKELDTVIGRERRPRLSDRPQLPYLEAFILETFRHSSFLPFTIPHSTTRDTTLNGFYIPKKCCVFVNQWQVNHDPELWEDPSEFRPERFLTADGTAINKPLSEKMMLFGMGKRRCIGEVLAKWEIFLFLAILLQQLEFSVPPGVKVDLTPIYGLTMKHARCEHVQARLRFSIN
# Chain of Lysosomal acid glucosylceramidase (Homo sapiens) (P04062 whole entry, looked up): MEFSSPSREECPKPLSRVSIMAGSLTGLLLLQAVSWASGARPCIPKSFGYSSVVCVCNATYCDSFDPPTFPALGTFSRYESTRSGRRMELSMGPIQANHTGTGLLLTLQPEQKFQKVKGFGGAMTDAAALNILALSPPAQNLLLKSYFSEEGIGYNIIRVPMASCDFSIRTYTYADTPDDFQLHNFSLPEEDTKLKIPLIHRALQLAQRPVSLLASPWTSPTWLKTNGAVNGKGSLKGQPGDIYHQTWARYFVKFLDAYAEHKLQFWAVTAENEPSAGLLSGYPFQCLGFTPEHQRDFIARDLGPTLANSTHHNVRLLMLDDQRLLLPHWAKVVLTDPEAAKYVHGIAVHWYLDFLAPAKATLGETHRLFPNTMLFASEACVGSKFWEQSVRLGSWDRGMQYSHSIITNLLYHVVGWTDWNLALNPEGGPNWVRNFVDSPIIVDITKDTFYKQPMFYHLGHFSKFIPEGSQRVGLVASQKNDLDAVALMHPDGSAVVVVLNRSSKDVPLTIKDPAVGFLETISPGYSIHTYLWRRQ
# Chain of Glucocorticoid receptor (Homo sapiens) (P04150 whole entry, looked up, the tested form may be a part): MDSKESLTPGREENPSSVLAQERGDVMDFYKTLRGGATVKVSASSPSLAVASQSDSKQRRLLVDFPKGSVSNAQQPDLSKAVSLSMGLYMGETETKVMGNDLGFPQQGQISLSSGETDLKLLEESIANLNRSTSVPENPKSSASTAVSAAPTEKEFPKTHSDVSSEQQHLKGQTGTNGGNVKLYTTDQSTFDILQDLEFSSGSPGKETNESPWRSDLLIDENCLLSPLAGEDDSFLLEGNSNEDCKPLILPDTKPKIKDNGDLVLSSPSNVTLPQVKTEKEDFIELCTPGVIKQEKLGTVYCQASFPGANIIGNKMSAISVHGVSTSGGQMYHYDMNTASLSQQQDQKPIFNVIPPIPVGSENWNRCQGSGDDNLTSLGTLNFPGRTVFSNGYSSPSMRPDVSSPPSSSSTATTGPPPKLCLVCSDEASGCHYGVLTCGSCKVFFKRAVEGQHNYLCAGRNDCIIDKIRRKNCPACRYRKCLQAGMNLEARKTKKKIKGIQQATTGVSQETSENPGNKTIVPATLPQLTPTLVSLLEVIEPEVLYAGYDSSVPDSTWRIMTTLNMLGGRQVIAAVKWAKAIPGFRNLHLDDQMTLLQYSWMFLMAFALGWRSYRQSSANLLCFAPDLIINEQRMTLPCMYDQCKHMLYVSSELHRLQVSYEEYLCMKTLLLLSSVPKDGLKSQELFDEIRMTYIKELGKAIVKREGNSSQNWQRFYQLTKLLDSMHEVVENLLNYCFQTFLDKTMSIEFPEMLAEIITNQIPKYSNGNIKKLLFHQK
# Chain of Dual specificity protein kinase CLK4 (Homo sapiens) (Q9HAZ1 whole entry, looked up): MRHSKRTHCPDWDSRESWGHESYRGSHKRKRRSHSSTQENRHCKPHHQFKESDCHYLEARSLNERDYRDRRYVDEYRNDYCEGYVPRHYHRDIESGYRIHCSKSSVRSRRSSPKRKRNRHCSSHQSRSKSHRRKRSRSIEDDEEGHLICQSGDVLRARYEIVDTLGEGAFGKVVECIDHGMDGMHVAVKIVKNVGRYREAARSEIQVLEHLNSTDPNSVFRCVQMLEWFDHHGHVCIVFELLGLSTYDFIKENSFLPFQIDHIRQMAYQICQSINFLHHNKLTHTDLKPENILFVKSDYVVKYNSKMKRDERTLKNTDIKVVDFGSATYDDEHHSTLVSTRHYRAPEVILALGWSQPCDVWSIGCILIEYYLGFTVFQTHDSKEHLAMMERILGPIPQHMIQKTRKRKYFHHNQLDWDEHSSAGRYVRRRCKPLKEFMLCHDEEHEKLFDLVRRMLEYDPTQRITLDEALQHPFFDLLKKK
# Chain of 3',5'-cyclic-AMP phosphodiesterase 4B (Homo sapiens) (Q07343 whole entry, looked up): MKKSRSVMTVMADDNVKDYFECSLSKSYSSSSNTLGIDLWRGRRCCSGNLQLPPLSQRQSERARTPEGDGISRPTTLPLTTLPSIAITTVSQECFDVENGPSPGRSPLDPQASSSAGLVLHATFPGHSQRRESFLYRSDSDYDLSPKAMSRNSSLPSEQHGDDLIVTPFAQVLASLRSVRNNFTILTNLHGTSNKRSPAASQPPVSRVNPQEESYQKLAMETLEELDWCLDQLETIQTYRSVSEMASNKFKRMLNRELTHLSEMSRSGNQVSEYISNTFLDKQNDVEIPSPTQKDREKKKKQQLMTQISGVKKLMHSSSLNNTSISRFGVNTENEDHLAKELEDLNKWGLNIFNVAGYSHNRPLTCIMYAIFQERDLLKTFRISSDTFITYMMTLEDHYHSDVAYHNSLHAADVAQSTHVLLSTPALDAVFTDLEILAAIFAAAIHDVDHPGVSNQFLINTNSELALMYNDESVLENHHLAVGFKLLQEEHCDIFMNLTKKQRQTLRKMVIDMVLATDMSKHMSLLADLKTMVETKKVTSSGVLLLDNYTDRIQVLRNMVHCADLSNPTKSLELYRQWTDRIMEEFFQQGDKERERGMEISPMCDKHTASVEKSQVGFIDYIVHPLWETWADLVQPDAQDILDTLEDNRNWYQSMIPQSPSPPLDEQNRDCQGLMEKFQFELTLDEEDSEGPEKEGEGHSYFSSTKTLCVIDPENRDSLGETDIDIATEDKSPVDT
# Chain of Cytochrome P450 2C9 (Homo sapiens) (P11712 whole entry, looked up): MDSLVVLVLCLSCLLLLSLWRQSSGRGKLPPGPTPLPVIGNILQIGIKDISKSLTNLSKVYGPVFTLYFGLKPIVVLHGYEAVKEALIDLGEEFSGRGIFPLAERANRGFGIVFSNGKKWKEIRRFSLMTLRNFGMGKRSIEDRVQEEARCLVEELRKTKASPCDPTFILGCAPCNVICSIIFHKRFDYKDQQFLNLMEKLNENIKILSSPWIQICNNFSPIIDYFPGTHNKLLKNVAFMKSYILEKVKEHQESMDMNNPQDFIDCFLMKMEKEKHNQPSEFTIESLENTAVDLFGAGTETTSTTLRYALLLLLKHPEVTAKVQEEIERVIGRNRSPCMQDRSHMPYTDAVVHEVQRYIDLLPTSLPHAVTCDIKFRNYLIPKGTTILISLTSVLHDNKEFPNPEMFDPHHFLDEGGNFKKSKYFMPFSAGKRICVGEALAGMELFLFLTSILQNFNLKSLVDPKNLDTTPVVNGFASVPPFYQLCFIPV
compound,measurement,setting,value
O=c1c(-c2cccs2)nc2cncnc2n1Cc1ccccc1,Potency,[1],> 11.4 µM (inactive)
same,"activity change, negative = inhibition",[2],-16.8% (inactive)
same,Potency,[3],2.51 µM (active)
same,"activity change, negative = inhibition",[4],1.15% (inactive)
same,"activity, negative = inhibition",[5],7.21% (inactive)
same,Potency,[6],> 9.22 µM (inactive)
same,Potency,[7],> 46 µM (inactive)
same,outcome,[8],inactive
same,Potency,[9],6.31 µM (active)
same,Potency,[10],inactive
same,"activity change, negative = inhibition",[11],1.03% (inactive)
same,max response,[11]; [20],22.1%
same,max response,[11]; [21],21.4%
same,Potency,[12],inactive
same,Potency,[13],inactive
same,Potency,[14],inactive
same,Potency,[15],inactive
Cc1noc(C)c1-c1cc(NCc2cccnc2)ncn1,Potency,[1],> 11.4 µM (inactive)
same,"activity change, negative = inhibition",[2],2.04% (inactive)
same,Potency,[3],1 µM (active)
same,"activity change, negative = inhibition",[4],-0.73% (inactive)
same,"activity, negative = inhibition",[5],8.46% (inactive)
same,Potency,[6],> 46 µM (inactive)
same,Potency,[7],> 46 µM (inactive)
same,outcome,[8],inactive
same,Potency,[16],inactive
same,"activity change, negative = inhibition",[17],9.31% [at 2.29 µM] (inactive)
same,"activity change, negative = inhibition",[11],2.28% (inactive)
same,max response,[11]; [20],5.59%
same,max response,[11]; [21],6.22%
same,Potency,[18],15.8 µM (active)
same,Potency,[14],inactive
same,Potency,[15],inactive
COc1cccc(Nc2ncc3nc(C)c(=O)n(C4CC4)c3n2)c1,Potency,[1],> 11.4 µM (inactive)
same,"activity change, negative = inhibition",[2],-16.4% (inactive)
same,Potency,[3],1.26 µM (active)
same,"activity change, negative = inhibition",[4],5.07% (inactive)
same,"activity, negative = inhibition",[5],-13.4% (inactive)
same,Potency,[6],> 9.22 µM (inactive)
same,Potency,[7],> 46 µM (inactive)
same,outcome,[8],inactive
same,Potency,[16],inactive
same,Potency,[10],inactive
same,activation,[19],-3.86% (inactive)
same,"activity change, negative = inhibition",[11],-5.91% (inactive)
same,max response,[11]; [20],-1.52%
same,max response,[11]; [21],-13.2%
same,Potency,[18],12.6 µM (active)
same,Potency,[14],inactive
same,Potency,[15],inactive
N#Cc1cccc(-c2nc3cnc(N4CCOCC4)nc3n(C3CC3)c2=O)c1,Potency,[3],2.51 µM (active)
same,Potency,[6],> 9.22 µM (inactive)
same,Potency,[7],> 46 µM (inactive)
same,outcome,[8],inactive
same,Potency,[16],inactive
same,Potency,[10],inactive
same,Potency,[19],3.16 µM (active)
same,"activity change, negative = inhibition",[11],-2.2% (inactive)
same,max response,[11]; [20],17.6%
same,max response,[11]; [21],13.2%
same,Potency,[18],inactive
same,Potency,[13],inactive
same,Potency,[14],inactive
same,Potency,[15],inactive
CN(C)c1ncnc2ccc(-c3ccoc3)cc12,Potency,[1],> 11.4 µM (inactive)
same,Potency,[3],0.794 µM (active)
same,"activity change, negative = inhibition",[4],1.35% (inactive)
same,"activity, negative = inhibition",[5],-10.6% (inactive)
same,Potency,[6],> 46 µM (inactive)
same,Potency,[7],> 46 µM (inactive)
same,outcome,[8],inactive
same,Potency,[10],inactive
same,"activity change, negative = inhibition",[11],1.41% (inactive)
same,max response,[11]; [20],30.5%
same,max response,[11]; [21],29.1%
same,Potency,[18],0.501 µM (active)
same,Potency,[13],178 nM (active)
same,Potency,[14],inactive
same,Potency,[15],inactive
O=c1c(-c2ccc(Cl)cc2)nc2cnc(N3CCOCC3)nc2n1C[C@H]1CCCO1,Potency,[1],> 11.4 µM (inactive)
same,"activity change, negative = inhibition",[2],-9.09% (inactive)
same,Potency,[3],2 µM (active)
same,"activity change, negative = inhibition",[4],-5.22% (inactive)
same,"activity, negative = inhibition",[5],-0.789% (inactive)
same,Potency,[6],> 9.22 µM (inactive)
same,Potency,[7],> 46 µM (inactive)
same,outcome,[8],inactive
same,Potency,[16],inactive
same,"activity change, negative = inhibition",[11],-4.84% (inactive)
same,max response,[11]; [20],4.1%
same,max response,[11]; [21],-3.15%
same,Potency,[12],inactive
same,Potency,[13],inactive
same,Potency,[14],inactive
same,Potency,[15],inactive
